# Data as given in PubChem BioAssay (Tox21).
# “And” between values parts separate entries of the source, which are not always exact repeats. Identical values can stand only once. Inconclusive results are not listed. Entries that show only a call come without a potency. More than one record can exist for a structure, and the calls need not agree. The source made the active and inactive calls. Unless noted, the call rests on the fitted dose curve; in most records, active means well fitted curve in the direction sought with a large enough effect in the repeat runs; inconclusive means weak or mixed curves; inactive means no such curve, though single readings can be large; an effect the other way counts as inactive or inconclusive. Residues, ends and D or L forms follow the SMILES beside them.
# Tests used:
# [1] = qHTS assay for small molecule agonists of the p53 signaling pathway (AID 651631; calls by dose curve; further: nearly all actives have a fitted effect of over 15% in size; further: potency means the concentration at half of the fitted maximal effect)
# In short: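 Testing took place in human colorectal HCT-116 cells with stable p53RE-driven beta-lactamase. After 16 h of compound exposure at 37 °C, a FRET substrate was added and fluorescence recorded 2 h later.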
# [2] = qHTS assay for small molecules that induce genotoxicity in human embryonic kidney cells expressing luciferase-tagged ATAD5 (AID 651632); further: nearly all actives have a fitted effect of over 15% in size; further: potency means the concentration at half of the fitted maximal effect
# In short: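 ATAD5-luc HEK293T, 2,000 cells/well; cpd or DMSO pin-transferred; 16 hr, 37C/5% CO2; Amplite 30 min RT; luminescence.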
# [3] = qHTS assay for small molecule agonists of the p53 signaling pathway - cell viability (AID 651633; calls by dose curve; further: nearly all actives have a fitted effect of over 30% in size; further: potency means the concentration at half of the fitted maximal effect)
# In short: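 p53RE-bla cells were treated with compound for 16 hours at 37 C. Cytotoxicity was then measured as CellTiter-Glo luminescence after 30 min at room temperature.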
# [4] = qHTS assay for small molecules that induce genotoxicity in human embryonic kidney cells expressing luciferase-tagged ATAD5 - cell viability (AID 651634; calls by dose curve; further: nearly all actives have a fitted effect of over 25% in size; further: potency means the concentration at half of the fitted maximal effect)
# In short: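 Fluorescence from CellTiter-Fluor, reporting protease activity within live cells, served as the viability read-out. HEK293T cells carrying luciferase-tagged ATAD5 had been treated with compound for 15.5 hr at 37C.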
# [5] = qHTS assay for small molecule disruptors of the mitochondrial membrane potential - cell viability (AID 720634; calls by dose curve; further: nearly all actives have a fitted effect of over 20% in size; further: potency means the concentration at half of the fitted maximal effect)
# In short: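 Cells: HepG2, 2,000/well, attached overnight. Compound 1 hr, 37 C/5% CO2. +m-MPI dye, +CellTiter-Glo 30 min RT. Readout: luminescence (ATP).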
# [6] = qHTS assay for small molecule disruptors of the mitochondrial membrane potential (AID 720635); further: potency means the concentration at half of the fitted maximal effect
# In short: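 HepG2 cells exposed to compound 1 hr at 37C, then Mito-MPS dye 30 min. Ratio read of aggregate (540/590 nm) versus monomer (490/535 nm) fluorescence.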
# [7] = qHTS assay to test for compound auto fluorescence at 590 nm (red) in HepG2 cells (AID 720674)
# In short: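 Seeding: 2,000 HepG2 cells/well, MEM/10% FBS, overnight 37 C. Dosing: compound vs DMSO. Incubation: 1 hr, 37 C, 5% CO2. Read: fluorescence 540 ex/590 em, Rose Bengal sodium as red reference.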
# [8] = qHTS assay to test for compound auto fluorescence at 535 nm (green) in HepG2 cells (AID 720675)
# [9] = qHTS assay to test for compound auto fluorescence at 460 nm (blue) in HEK293 cells (AID 720678)
# In short: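 Intrinsic compound fluorescence is recorded in live HEK293 cultures after overnight incubation at 37C, 5% CO2, using excitation 405 nm and emission 460 nm. Values are referenced to triamterene.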
# [10] = qHTS assay to test for compound auto fluorescence at 590 nm (red) in HEK293 cells (AID 720679)
# In short: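 Red autofluorescence, HEK293 cells: 2,000 cells/well; attach 4-5 hr 37C; add 23 nL cpd or DMSO; incubate o/n 37C 5% CO2; read Ex540/Em590; Rose Bengal sodium reference.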
Compound,Potency [1],Potency [2],Potency [3],Potency [4],Potency [5],Potency [6],outcome [7],outcome [8],outcome [9],outcome [10]
CC(C)(Oc1ccc(C2CC2(Cl)Cl)cc1)C(=O)O (stereo not drawn),inactive,inactive,inactive,inactive,inactive,inactive,inactive,inactive,inactive,inactive
CCCN(CCC)S(=O)(=O)c1ccc(C(=O)O)cc1,inactive,inactive,inactive,inactive,inactive,inactive,inactive,inactive,inactive,inactive
NNC(=O)c1ccncc1,inactive,inactive,inactive,inactive,inactive,inactive,inactive,inactive,inactive,inactive
CCCNC(=O)NS(=O)(=O)c1ccc(Cl)cc1,inactive,inactive,inactive,inactive,inactive,inactive,inactive,inactive,inactive,inactive
COc1ccc2[nH]cc(CCNC(C)=O)c2c1,inactive,inactive,inactive,inactive,inactive,inactive,inactive,inactive,inactive,inactive
Cc1ccc(O)cc1,inactive,inactive,inactive,inactive,inactive,inactive,inactive,inactive,inactive,inactive
Cc1cc(=O)[nH]c(=S)[nH]1,inactive,inactive,inactive,inactive,inactive,inactive,inactive,inactive,inactive,inactive
NC(=O)c1cnccn1,inactive,inactive,inactive,inactive,inactive,inactive,inactive,inactive,inactive,inactive
CCCCC(CC)COC(=O)/C=C/c1ccc(OC)cc1 (stereo not drawn),inactive,inactive,inactive,inactive,inactive,54.2 µM (active),inactive,inactive,inactive,inactive
O=C(O)c1cc(N=Nc2ccc(S(=O)(=O)Nc3ccccn3)cc2)ccc1O,inactive,inactive,inactive,23.7 µM (active) and 27.4 µM (active) and 48.6 µM (active),inactive,inactive,inactive,inactive,inactive,inactive
CC(=O)NS(=O)(=O)c1ccc(N)cc1,inactive,inactive,inactive,inactive,inactive,inactive,inactive,inactive,inactive,inactive
Cc1noc(NS(=O)(=O)c2ccc(N)cc2)c1C,inactive,inactive,inactive,inactive,inactive,inactive,inactive,inactive,inactive,inactive
NC(=O)c1ccccc1O,inactive,inactive,inactive,inactive,inactive,inactive,inactive,inactive,inactive,inactive
Nc1ccn([C@H]2CC[C@@H](CO)O2)c(=O)n1,inactive,inactive,inactive,inactive,inactive,inactive,inactive,inactive,inactive,inactive
CC(O)CO (stereo not drawn),inactive,inactive,inactive,inactive,inactive,inactive,inactive,inactive,inactive,inactive
Oc1ccc(/C=C/c2cc(O)cc(O)c2)cc1,54.5 µM (active),2.54 µM (active) and 2.46 µM (active) and 3.06 µM (active),inactive and 54.5 µM (active),24.3 µM (active),inactive,2.11 µM (active) and 692 nM (active) and 969 nM (active),inactive,inactive,inactive,inactive
Nc1ccc(O)c(C(=O)O)c1,inactive,inactive,inactive,inactive,inactive,inactive,inactive,inactive,inactive,inactive
Nc1ccc(S(=O)(=O)Nc2nccs2)cc1,inactive,inactive,inactive,inactive,inactive,inactive,inactive,inactive,inactive,inactive
CCCCOC(=O)CC(CC(=O)OCCCC)(OC(C)=O)C(=O)OCCCC,inactive,inactive,inactive,inactive,inactive and 7.78 µM (active),8.73 µM (active),inactive,inactive,inactive,inactive
CC(O)CN(CCN(CC(C)O)CC(C)O)CC(C)O (stereo not drawn),inactive,inactive,inactive,inactive,inactive,inactive,inactive,inactive,inactive,inactive
O=c1cc[nH]c(=S)[nH]1,inactive,inactive,inactive,inactive,inactive,inactive,inactive,inactive,inactive,inactive
Cc1cc(=O)n(-c2ccccc2)n1C,inactive,inactive,inactive,inactive,inactive,inactive,inactive,inactive,inactive,inactive
CC(O)C(=O)O (stereo not drawn),inactive,inactive,inactive,inactive,inactive,inactive,inactive,inactive,inactive,inactive
Nc1ccc(S(=O)(=O)c2ccc(N)cc2)cc1,inactive,inactive,inactive,inactive,inactive,inactive,inactive,inactive,inactive,inactive

Compound,Potency [1],Potency [2],Potency [3],Potency [4],Potency [5],Potency [6],outcome [7],outcome [8],outcome [9],outcome [10]
CC1(C)[C@@H]2CC[C@@]1(C)C(=O)C2,inactive,inactive,inactive,inactive,inactive,inactive,inactive,inactive,inactive,inactive
c1ccc2[nH]ccc2c1,inactive,inactive,inactive,inactive,inactive,inactive,inactive,inactive,inactive,inactive
Nc1ccc(C(=O)O)cc1,inactive,inactive,inactive,inactive,inactive,inactive,inactive,inactive,inactive,inactive
O=S(=O)(O)c1ccc2cc(O)ccc2c1,inactive,inactive,inactive,inactive,inactive,inactive,inactive,inactive,inactive,inactive
O=C(O)CCCCCCCC(=O)O,inactive,inactive,inactive,inactive,inactive,inactive,inactive,inactive,inactive,inactive
NC(N)=NC(=O)c1nc(Cl)c(N)nc1N,inactive,inactive,inactive,inactive,inactive,inactive,inactive,inactive,inactive,inactive
COC(=O)[C@H](Cc1ccccc1)NC(=O)[C@@H](N)CC(=O)O (H-Asp-Phe-OMe),inactive,inactive,inactive,inactive,inactive,inactive,inactive,inactive,inactive,inactive
CCOc1ccc(NC(=O)CC(C)O)cc1 (stereo not drawn),inactive,inactive,inactive,inactive,inactive,inactive,inactive,inactive,inactive,inactive
CC(=O)Nc1nnc(S(N)(=O)=O)s1,inactive,inactive,inactive,inactive,inactive,inactive,inactive,inactive,inactive,inactive
CCCC(O)C(CC)CO (stereo not drawn),inactive,inactive,inactive,inactive,inactive,inactive,inactive,inactive,inactive,inactive
O=c1ccc2ccccc2o1,inactive,inactive,inactive,inactive,inactive,inactive,inactive,inactive,inactive,inactive
O=C(O)c1[nH]n(-c2ccc(S(=O)(=O)O)cc2)c(=O)c1N=Nc1ccc(S(=O)(=O)O)cc1,inactive,inactive,inactive,30.7 µM (active) and 57.1 µM (active),inactive,inactive,inactive,inactive,inactive,inactive
O=C(C1CCCCC1)N1CC(=O)N2CCc3ccccc3C2C1 (stereo not drawn),–,–,–,inactive,inactive,inactive,inactive,inactive,inactive,inactive
OCCc1ccccc1,inactive,–,inactive,inactive,inactive,inactive,inactive,inactive,inactive,inactive
O=C(c1ccccc1)c1ccccc1,inactive,–,inactive,–,inactive,–,inactive,inactive,inactive,inactive
O=C(O)c1cccnc1,–,–,–,inactive,inactive,inactive,inactive,inactive,inactive,inactive
O=C1NC(=O)c2ccccc21,–,–,inactive,inactive,inactive,inactive,inactive,inactive,inactive,inactive
O=C(O)C(=O)O,–,inactive,inactive,inactive,inactive,inactive,inactive,inactive,inactive,inactive
Cc1cn([C@H]2C[C@H](N=[N+]=[N-])[C@@H](CO)O2)c(=O)[nH]c1=O,inactive,–,inactive,–,inactive,inactive,inactive,inactive,inactive,inactive
Cn1cc[nH]c1=S,–,inactive,–,inactive,inactive,inactive,inactive,inactive,inactive,inactive
Cn1c(=O)c2[nH]cnc2n(C)c1=O,inactive,–,inactive,–,inactive,–,inactive,inactive,inactive,inactive
NC(N)=O,–,inactive,inactive,inactive,inactive,inactive,inactive,inactive,inactive,inactive
Cc1ccc(S(=O)(=O)NC(=O)NN2CCCCCC2)cc1,–,inactive,inactive,inactive,inactive,inactive,inactive,inactive,inactive,inactive
